Laboratory results published in the supplement of paper PMC8975748.
Where a name gives a salt, the structure may show the parent alone. ± gives the standard deviation of the averaged measurements.

Tests used:
[1] = tested on: Saccharomyces cerevisiae BY4741 SeMeCo community; experiment: mean cell size (pixel area) (pixels); higher = larger cells; settings: 10 µM; 24 h; SM minimal medium
In short: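 Harmony analysis of automated confocal images of paraformaldehyde-fixed yeast gave the mean cell pixel area per well. The yeast was a Saccharomyces cerevisiae BY4741 community carrying four plasmids, each with a fluorescent marker and each complementing one auxotrophy, incubated for 24 h in SM medium containing drug at a final 10 µM in 384-well plates. Results are averaged over 3 replicates. Same SeMeCo high-content imaging drug screen: Selleck FDA-approved drugs at 10 µM, 24 h in SM medium, 384-well plates, 3 replicates.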

[2] = tested on: Saccharomyces cerevisiae BY4741 SeMeCo community; experiment: z-score of subpopulation abundance vs DMSO median, subpopulation auxotrophic for M; higher = larger share of this subpopulation than in DMSO controls; settings: 10 µM; 24 h; SM minimal medium; subpopulation (auxotrophy): M
In short: (§1)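 Scoring was based on each subpopulation's abundance, expressed as a z-score against the vehicle-well median. A Saccharomyces cerevisiae BY4741 community with four plasmids, each restoring one auxotrophy and encoding a distinct fluorescent protein, was pre-grown overnight to OD600 1.0, diluted to 0.3, and added at 70 µl to 384-well plates acoustically predosed with library drugs (10 µM final). It then grew 24 h in minimal SM medium before paraformaldehyde fixation and automated confocal microscopy, with single-auxotroph fluorescent strains setting thresholds and autofluorescence correction.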

[3] = tested on: Saccharomyces cerevisiae BY4741 SeMeCo community; experiment: z-score of subpopulation abundance vs DMSO median, subpopulation auxotrophic for L; higher = larger share of this subpopulation than in DMSO controls; settings: 10 µM; 24 h; SM minimal medium; subpopulation (auxotrophy): L
In short: as §1

[4] = tested on: Saccharomyces cerevisiae BY4741 SeMeCo community; experiment: z-score of subpopulation abundance vs DMSO median, subpopulation auxotrophic for U; higher = larger share of this subpopulation than in DMSO controls; settings: 10 µM; 24 h; SM minimal medium; subpopulation (auxotrophy): U
In short: as §1

[5] = tested on: Saccharomyces cerevisiae BY4741 SeMeCo community; experiment: z-score of subpopulation abundance vs DMSO median, subpopulation auxotrophic for H; higher = larger share of this subpopulation than in DMSO controls; settings: 10 µM; 24 h; SM minimal medium; subpopulation (auxotrophy): H
In short: as §1

[6] = tested on: Saccharomyces cerevisiae BY4741 SeMeCo community; experiment: z-score of subpopulation abundance vs DMSO median, subpopulation auxotrophic for LU; higher = larger share of this subpopulation than in DMSO controls; settings: 10 µM; 24 h; SM minimal medium; subpopulation (auxotrophy): LU
In short: as §1

[7] = tested on: Saccharomyces cerevisiae BY4741 SeMeCo community; experiment: z-score of subpopulation abundance vs DMSO median, subpopulation auxotrophic for LM; higher = larger share of this subpopulation than in DMSO controls; settings: 10 µM; 24 h; SM minimal medium; subpopulation (auxotrophy): LM
In short: as §1

[8] = tested on: Saccharomyces cerevisiae BY4741 SeMeCo community; experiment: z-score of subpopulation abundance vs DMSO median, subpopulation auxotrophic for HU; higher = larger share of this subpopulation than in DMSO controls; settings: 10 µM; 24 h; SM minimal medium; subpopulation (auxotrophy): HU
In short: as §1

[9] = tested on: Saccharomyces cerevisiae BY4741 SeMeCo community; experiment: z-score of subpopulation abundance vs DMSO median, subpopulation auxotrophic for UM; higher = larger share of this subpopulation than in DMSO controls; settings: 10 µM; 24 h; SM minimal medium; subpopulation (auxotrophy): UM
In short: as §1

[10] = tested on: Saccharomyces cerevisiae BY4741 SeMeCo community; experiment: z-score of subpopulation abundance vs DMSO median, subpopulation auxotrophic for HL; higher = larger share of this subpopulation than in DMSO controls; settings: 10 µM; 24 h; SM minimal medium; subpopulation (auxotrophy): HL
In short: as §1

[11] = tested on: Saccharomyces cerevisiae BY4741 SeMeCo community; experiment: z-score of subpopulation abundance vs DMSO median, subpopulation auxotrophic for HLU; higher = larger share of this subpopulation than in DMSO controls; settings: 10 µM; 24 h; SM minimal medium; subpopulation (auxotrophy): HLU
In short: as §1

[12] = tested on: Saccharomyces cerevisiae BY4741 SeMeCo community; experiment: z-score of subpopulation abundance vs DMSO median, subpopulation auxotrophic for HLM; higher = larger share of this subpopulation than in DMSO controls; settings: 10 µM; 24 h; SM minimal medium; subpopulation (auxotrophy): HLM
In short: as §1

[13] = tested on: Saccharomyces cerevisiae BY4741 SeMeCo community; experiment: z-score of subpopulation abundance vs DMSO median, subpopulation auxotrophic for LUM; higher = larger share of this subpopulation than in DMSO controls; settings: 10 µM; 24 h; SM minimal medium; subpopulation (auxotrophy): LUM
In short: as §1

[14] = tested on: Saccharomyces cerevisiae BY4741 SeMeCo community; experiment: z-score of subpopulation abundance vs DMSO median, subpopulation auxotrophic for HLUM; higher = larger share of this subpopulation than in DMSO controls; settings: 10 µM; 24 h; SM minimal medium; subpopulation (auxotrophy): HLUM
In short: as §1

[15] = tested on: Saccharomyces cerevisiae BY4741 SeMeCo community; experiment: z-score of prototroph abundance vs DMSO median; higher = larger share of this subpopulation than in DMSO controls; settings: 10 µM; 24 h; SM minimal medium; subpopulation (auxotrophy): Prototroph
In short: as §1

[16] = tested on: Saccharomyces cerevisiae BY4741 SeMeCo community; experiment: z-score of subpopulation abundance vs DMSO median, subpopulation auxotrophic for HM; higher = larger share of this subpopulation than in DMSO controls; settings: 10 µM; 24 h; SM minimal medium; subpopulation (auxotrophy): HM
In short: as §1

| SMILES | mean cell size [1] | z-score of subpopulation abundance [2] | z-score of subpopulation abundance [3] | z-score of subpopulation abundance [4] | z-score of subpopulation abundance [5] | z-score of subpopulation abundance [6] | z-score of subpopulation abundance [7] | z-score of subpopulation abundance [8] | z-score of subpopulation abundance [9] | z-score of subpopulation abundance [10] | z-score of subpopulation abundance [11] | z-score of subpopulation abundance [12] | z-score of subpopulation abundance [13] | z-score of subpopulation abundance [14] | z-score of prototroph abundance [15] | z-score of subpopulation abundance [16] |
| --- | --- | --- | --- | --- | --- | --- | --- | --- | --- | --- | --- | --- | --- | --- | --- | --- |
| Oc1ccc([C@H]2COc3cc(O)ccc3C2)cc1 [Equol] | 12.4 ± 0.17 | 0.37 | -0.21 | -0.12 | -0.53 | -0.26 | 0.45 | -0.01 | 0.05 | -0.02 | 0 | -0.88 | -0.14 | 0.35 |  |  |
| OC(c1ccccc1)(c1ccccc1)C12CC[N+](CCOCc3ccccc3)(CC1)CC2 [Umeclidinium bromide] | 12.49 ± 0.074 | -0.28 | 0.22 | -0.23 |  | -0.42 | -0.42 | -0.27 |  | -0.7 | -0.12 | 0.44 |  | -0.28 | 0.82 | -0.29 |
| CO/N=C(\C(=O)N[C@@H]1C(=O)N2C(C(=O)O)=C(CSC(=O)c3ccco3)CS[C@H]12)c1csc(N)n1 [Ceftiofur] | 12.28 ± 0.045 | -0.46 | -0.31 | 0.57 | 0.28 | 0.54 | -0.51 | 0.47 | 0.79 | 0.39 | -0.05 | 0.23 | -0.02 |  |  | -0.13 |
| CO[C@H]1O[C@@H]2O[C@@]3(C)CC[C@H]4[C@H](C)CC[C@@H]([C@H]1C)[C@@]24OO3 [Artemether] | 12.05 ± 0.027 | -4.52 | -0.43 | 0.63 | 2.67 | -0.14 | -1.32 | 0.26 | -0.57 | -0.28 | -0.85 | -0.27 | -0.58 |  | 1.17 | -2 |
| Clc1ccc(CSC(Cn2ccnc2)c2ccc(Cl)cc2Cl)cc1 (configuration not stated) [Sulconazole Nitrate] | 12.1 ± 0.16 | -2.96 | -0.34 | 1.17 |  | -2.59 | -2.53 | 14.1 | 5.19 | 11 | 7.54 | 24.7 | 0.84 | 10.5 | -9.61 |  |
| N[C@@H](CCC(=O)O)C(=O)O [(S)-Glutamic acid] | 12.1 ± 0.22 | -0.4 | 0.52 |  | 0.17 | -0.36 | 0.15 | -0.75 | -0.63 | -0.27 | -0.63 | 0.07 | -0.99 | 0.06 | 0.18 | -0.08 |
| CC1CCc2cc(F)cc3c(=O)c(C(=O)O)cn1c23 (configuration not stated) [Flumequine] | 12.3 ± 0.18 | -1.12 | -0.69 | 0.29 | -1 | -0.58 | -1.29 | 0.37 | -1.16 | -0.81 | 0.18 | -0.73 | -0.22 | 0.55 | 1.18 | -1.42 |
| COC(=O)C1=C(C)NC(C)=C(C(=O)OC(C)(C)CN(C)CCC(c2ccccc2)c2ccccc2)C1c1cccc([N+](=O)[O-])c1 (configuration not stated) [Lercanidipine hydrochloride] | 12.3 ± 0.19 | 0.32 | 1.4 | -1.5 | 2.45 | -0.32 | 1.89 | -0.84 | -1.34 |  | 0.32 | 0.74 | 0.24 | -0.22 | -0.42 | 2.19 |
| O=c1[nH]c2ccccc2n1CCN1CCN(c2cccc(C(F)(F)F)c2)CC1 [Flibanserin] | 12.25 ± 0.046 | -0.31 | -0.73 | 0.4 | -0.96 | -0.2 | -0.37 |  | 0.43 | -0.75 | -0.49 | -0.86 | -0.43 |  | 0.65 | -0.79 |
| CCCCCCCCCCCC(=O)O [Lauric Acid] | 12.2 ± 0.16 | -1.03 | -0.6 | 0.57 | -1.48 | -0.2 | -0.8 | -0.42 |  | -1.05 | -0.82 | -1.21 |  | -0.48 | 0.84 | -0.82 |
| COc1ccc(C(=O)NCc2ccc(OCCN(C)C)cc2)cc1OC [Itopride hydrochloride] | 12.4 ± 0.13 | 0.65 | 0 | -0.45 | -0.37 | 0.56 | 0.86 | 0.11 | 0.38 |  | 0.07 | 0.04 | 0.15 | -0.16 | -0.3 | 0.17 |
| CCOC(=O)CCC(=O)O[C@H]1[C@H](O[C@@H]2[C@@H](C)[C@H](O[C@H]3C[C@@](C)(OC)[C@@H](O)[C@H](C)O3)[C@@H](C)C(=O)O[C@H](CC)[C@@](C)(O)[C@H](O)[C@@H](C)C(=O)[C@H](C)C[C@@]2(C)O)O[C@H](C)C[C@@H]1N(C)C [Erythromycin Ethylsuccinate] | 12.4 ± 0.15 | 1.39 | 2.32 |  | 1.99 | 0.76 | 3.22 | 0.76 | -0.31 | 3.1 | 1.44 | 2.71 | 2.68 |  |  | 3.14 |
| Nc1nc(=O)[nH]cc1F [Flucytosine] | 13.9 ± 0.19 | -3.75 | -1.32 |  | 17.8 | 0.49 |  | 8.85 | 1.6 | 13.2 | 1.33 | 35.5 | 4.96 | 38.3 | -10.3 | 17.8 |
| CNCC[C@H](Oc1cccc2ccccc12)c1cccs1 [Duloxetine] | 12.3 ± 0.34 | 0.27 | -1.31 | -0.4 | -0.81 | -0.71 | -0.49 | -0.4 | -0.39 | -1.33 | -1.41 | -0.37 | -0.47 | -0.23 | 0.49 | 0.1 |
| Cc1ncc([N+](=O)[O-])n1CC(O)CCl (configuration not stated) [Ornidazole] | 12.5 ± 0.26 | 1.05 | 0 | -0.47 | -0.77 | -0.8 | 0.41 | -0.37 | -0.4 |  | -0.38 | -0.03 | -0.87 | 0.77 | 0.34 | 0.34 |
